CCT chaperon mod – High-Throughput Screening for Modulators of Cytosolic Chaperonin Activity | purified chaperonin ATPase assay, HTRF ADP detection, 30 min | activity change, % (test concentration not listed), hits read low | actives 0.3% (n = 360,000) | AID 651819, 2012; in the data active = activity change below about -30%
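First, chaperonin was dispensed at 40 nM or 20 nM final depending on batch activity. Next, compounds were pinned at 76 uM and ATP added at 10 uM. After 30 min at 37 °C, ADP detection reagents ran 30 min at ambient temperature.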
Mm-Cpn inhibitor – Inhibitors of TCP-1 ring complex (TRiC) of Methanococcus maripaludis (MmCpn): qHTS; AID 504842, 2011; Potency, µM (highest dose often 76.9 µM), usual class: inhibitors; purified Mm-Cpn ATPase, ADP Transcreener TR-FRET; Chaperonin Mm-Cpn (Methanococcus maripaludis); actives 0.031% (n = 330,000); note: nearly all actives have a fitted effect of over 80% in size
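Compound-treated chaperonin, 25 nM final, turns over 10 uM ATP at 37°C for 30 min following a 10 min preincubation; ADP generated competes with ADP-d2 for Eu-cryptate antibody, lowering FRET.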
Apoferritin bind – qHTS Assay for Identification of Novel General Anesthetics | Ferritin light chain (Equus caballus), P02791 | apoferritin/1-aminoanthracene competitive binding, fluorescence | actives 0.074% (n = 350,000) | Potency, µM (titrated, usually from 77.5 µM), most hits filed as inhibitors; note: nearly all actives have a fitted effect of over 20% in size
Target sequence (P02791 2-175 limits assumed): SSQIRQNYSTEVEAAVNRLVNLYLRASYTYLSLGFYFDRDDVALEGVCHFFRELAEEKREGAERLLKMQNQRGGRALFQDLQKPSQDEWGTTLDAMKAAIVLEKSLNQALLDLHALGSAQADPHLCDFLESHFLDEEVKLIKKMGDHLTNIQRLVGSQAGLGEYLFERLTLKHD
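Apoferritin-based anesthetic binding model; compound displacement of fluorescent 1-AMA measured as endpoint fluorescence after 10 minutes at room temperature, scaled to free-ligand and complex controls.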
A-T KAP1 phos – qHTS Assay for Identifying a Potential Treatment of Ataxia-Telangiectasia | actives 0.19% (n = 320,000) | Potency, µM (top dose mostly 57.5 µM), actives largely listed as activators | F2112 A-T fibroblasts, KAP-1 phosphorylation AlphaLISA; neocarzinostatin DNA damage 30 min before lysis; note: nearly all actives have a fitted effect of over 45% in size
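hTERT-immortalized A-T patient fibroblasts (F2112), 500 cells/well in OPTI-MEM, 1% FBS, got compounds for 60 min, then NCS for 30 min at 37C. Lysates were then assayed for phospho-KAP-1 by AlphaLISA (anti-pKAP1 donor, anti-KAP1 acceptor beads), 6 hr at 25C.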
Hits are given with their value; - = inactive; ? = inconclusive; . = not tested or not shown; [ ] = dose if it differs, or a comment. In the library only some 0.47% were active in any assay of this set; here they are far more common. Unless noted, calls come from the whole dose curve; as a rule, active = well fitted curve in the direction sought with a large enough effect; inconclusive = small, poorly fitted or top-dose-only effect, or another doubt; inactive = no such curve, though single readings can be large; an effect the other way counts as inactive or inconclusive.

SMILES	CCT chaperon mod	Mm-Cpn inhibitor	Apoferritin bind	A-T KAP1 phos
Cc1ccc(NC(=O)C2CCCN(c3nc4ccccc4s3)C2)c(C)c1 (stereo unspecified)	.	.	-	.
COc1ccccc1CCNC(=O)C(=O)NCC(c1cccnc1)N1CCN(c2ccccc2)CC1 (stereo unspecified)	.	.	-	.
COc1ccc([N+](=O)[O-])cc1NC(=O)C1(c2ccc(OC)c(OC)c2)CCOCC1	-93	-	-	-[11.5 µM]
Cc1ccc(Cl)cc1N1CCN(S(=O)(=O)c2ccc3c(c2)CC(=O)N3C)CC1	-54.2	-	-	-
COc1cccc(-c2cnc3c(NC=O)cc(-c4ccc(OC)cc4OC)cn23)c1	-34.9	.	.	.
CCOC(=O)c1cc(C(C)(C)C)oc1CNC(=O)c1c(C)oc2c1CCCC2	-54	-	-	-
CCOC(=O)CNC(=S)N(Cc1ccccc1)Cc1cccnc1	-33.8	-	-	-
CCCOc1ccc(C2C(=O)N(C3CCC(C)CC3)CC(=O)N2Cc2cccc(OC)c2)cc1OC (stereo unspecified)	.	.	-	.
CCN(CC)S(=O)(=O)c1ccc(C)c(NC(=O)COc2ccc(Cl)cc2Br)c1	-55.9	-	-	-
Cc1cc(C)n2nc(C)c(-c3ccccc3)c2n1	-	.	.	.
CCc1sc(Nc2cccc(Cl)c2C)nc1-c1cc2cccc(OC)c2oc1=O	.	.	-	.
O=C(O)c1ccc(-c2nc3ccccc3s2)o1	-	-	-	4.47µM
CCOc1ccc(NC(=O)c2ccc3c(c2)CCN3S(=O)(=O)CC)cc1	.	.	-	.
CCCOc1cccc(C(=O)N(Cc2ccc(C)o2)C2CCS(=O)(=O)C2)c1 (stereo unspecified)	.	.	-	.
CCOc1cccc(-c2nc(C(N)=O)c3[nH]c(=O)n(-c4cccc(Cl)c4)c3n2)c1O	-37.5	-	-	-
Nc1nnc(CSCc2ccccc2Cl)s1	-	-	?	-
C/C(=N/Nc1cc(-c2ccccc2)nc(-c2ccccc2)n1)c1ccc(O)cc1	-	-	-	?
CCOC(=O)n1c2ccccc2c(=O)n1CCO	-33	.	.	.
O=C(c1cc(-c2ccc(Cl)s2)nc2ccccc12)N1CCCC1	-	.	.	.
Cc1cc[n+](CC(=O)c2ccc3c(c2)OCCO3)cc1	-	-	-	-
CCCCN(CC)CCCNC(=O)c1cn(CC(C)C)c(=O)c2c1c1ccccc1n2C	-	-	-	25µM
CCCCNC(=O)C1CC(c2cccc(F)c2)=NO1 (stereo unspecified)	-	-	-	-

Screening data as filed in PubChem BioAssay.
